# Source: PubChem BioAssay (EPA / NIEHS)
# Values joined by “and” are separate entries in the source; they are usually repeats but may differ in a detail not shown here. Equal entries are not always repeated. Results filed as inconclusive are left out. The source holds several records for some structures; these can differ, active in one and inactive in another. Active and inactive are the calls of the source. The calls were made as follows: active = hit-call score of the fitted dose curve at least 0.9, where 1 is the maximum; inconclusive = response in the unintended direction; inactive = score below 0.9.
# Columns and labels:
# [1] = target: Estrogen receptor (Homo sapiens) (UniProt P03372); test: OT_ER_ERaERa_1440: Odyssey Thera (OT) 24-hour HEK293T Protein-Complementation Assay for Estrogen Receptor-alpha/-alpha Homodimer (AID 2283349);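 also: hits raise fluorescence above DMSO for agonists and antagonists alike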
# How it was run: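 Protein-fragment complementation between two human ERα ligand-binding domains (aa 310-547) in stably transfected HEK293T cells was monitored after 24 h treatment, using fluorescence intensity relative to vehicle controls.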
# [2] = target: Estrogen receptor (Homo sapiens) (UniProt P03372); test: OT_ER_ERaERa_0480: Odyssey Thera (OT) 8-hour HEK293T Protein-Complementation Assay for Estrogen Receptor-alpha/-alpha Homodimer (AID 2283351);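 also: rise in fluorescence from reassembled reporter fragments on ERα LBD homodimer in nucleus or whole cell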
# How it was run: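 HEK293T cells stably expressing the human ERα ligand-binding domain (aa 310-547) as a homodimer PCA were dosed with compound for 8 h. Gain of fluorescence intensity versus DMSO vehicle was read by laser scanning cytometry.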
# [3] = target: chimpanzee Androgen Receptor (AR), AR (gene 747460) (UniProt O97775); test: NVS_NR_cAR: NovaScreen (NVS) Nuclear Receptor Binding Assay for chimpanzee Androgen Receptor (AR) (AID 2283346);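 also: radioligand displacement from AR measured by scintillation counting in a cell-free assay; a loss of bound radioligand signal versus DMSO counts as binding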
# How it was run: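 Cell-free competition binding with insect-cell (Sf9/Sf21) extracted chimpanzee AR; scintillation signal from lysate at 72 h. Screened in duplicate at 25 uM, then concentration-response for actives; fitting relative to DMSO.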
# [4] = target: Estrogen receptor beta (Homo sapiens) (UniProt Q92731); test: OT_ER_ERbERb_0480: Odyssey Thera (OT) 8-hour HEK293T Protein-Complementation Assay for Estrogen Receptor-beta/-beta Homodimer (AID 2283357);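 also: active means signal gain over DMSO baseline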
# How it was run: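 Cells (HEK293T, stable ER-beta LBD PCA pair) are treated 8 hours, fixed and Draq5-stained; signal is fluorescence intensity increase relative to vehicle, fitted in the gain direction.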
# [5] = target: Androgen Receptor/SRC-1 Co-activator, AR (gene 367) (UniProt P10275); test: OT_AR_ARSRC1_0960: Odyssey Thera (OT) 16-hour HEK293T Protein-Complementation Assay for Androgen Receptor/SRC-1 Co-activator (AID 2283353);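 also: actives raise the signal above DMSO so potency reflects increased AR and SRC-1 complex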
# How it was run: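 HEK293T cells stably expressing AR and SRC-1 fused to split Venus YFP fragments via (Gly4Ser)2 linkers were dosed for 16 h. Nuclear/cytoplasmic fluorescence ratio at 488 nm, ≥400 cells per image, fitted for gain of signal versus DMSO.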
# [6] = target: Androgen Receptor/SRC-1 Co-activator, AR (gene 367) (UniProt P10275); test: OT_AR_ARSRC1_0480: Odyssey Thera (OT) 8-hour HEK293T Protein-Complementation Assay for Androgen Receptor/SRC-1 Co-activator (AID 2283354);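 also: hits raise the complementation signal above DMSO so AC50 marks enhancers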
# How it was run: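 Measures AR/SRC-1 binding by Venus YFP fragment complementation in HEK293T stable lines at 8 h post-dose. Imaging quantifies the 488nm nucleus/cytoplasm ratio in ≥400 cells; DMSO defines baseline.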
# [7] = target: Bile acid receptor (Homo sapiens) (UniProt Q96RI1); test: NVS_NR_hFXR_Antagonist: NovaScreen (NVS) Nuclear Receptor Binding Assay for human Farnesoid X Receptor Antagonism (FXR) (AID 2283350)
# How it was run: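 Cell-free TR-FRET ligand-binding read-out on human FXR (NR1H4) in antagonist mode, measured 1 h after dosing. Primary screen in duplicate at 25 uM, actives retested in concentration series; signal loss scored versus DMSO.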
# Sequence of Androgen Receptor/SRC-1 Co-activator, AR (gene 367) (P10275 whole entry, looked up, the tested form may be a part): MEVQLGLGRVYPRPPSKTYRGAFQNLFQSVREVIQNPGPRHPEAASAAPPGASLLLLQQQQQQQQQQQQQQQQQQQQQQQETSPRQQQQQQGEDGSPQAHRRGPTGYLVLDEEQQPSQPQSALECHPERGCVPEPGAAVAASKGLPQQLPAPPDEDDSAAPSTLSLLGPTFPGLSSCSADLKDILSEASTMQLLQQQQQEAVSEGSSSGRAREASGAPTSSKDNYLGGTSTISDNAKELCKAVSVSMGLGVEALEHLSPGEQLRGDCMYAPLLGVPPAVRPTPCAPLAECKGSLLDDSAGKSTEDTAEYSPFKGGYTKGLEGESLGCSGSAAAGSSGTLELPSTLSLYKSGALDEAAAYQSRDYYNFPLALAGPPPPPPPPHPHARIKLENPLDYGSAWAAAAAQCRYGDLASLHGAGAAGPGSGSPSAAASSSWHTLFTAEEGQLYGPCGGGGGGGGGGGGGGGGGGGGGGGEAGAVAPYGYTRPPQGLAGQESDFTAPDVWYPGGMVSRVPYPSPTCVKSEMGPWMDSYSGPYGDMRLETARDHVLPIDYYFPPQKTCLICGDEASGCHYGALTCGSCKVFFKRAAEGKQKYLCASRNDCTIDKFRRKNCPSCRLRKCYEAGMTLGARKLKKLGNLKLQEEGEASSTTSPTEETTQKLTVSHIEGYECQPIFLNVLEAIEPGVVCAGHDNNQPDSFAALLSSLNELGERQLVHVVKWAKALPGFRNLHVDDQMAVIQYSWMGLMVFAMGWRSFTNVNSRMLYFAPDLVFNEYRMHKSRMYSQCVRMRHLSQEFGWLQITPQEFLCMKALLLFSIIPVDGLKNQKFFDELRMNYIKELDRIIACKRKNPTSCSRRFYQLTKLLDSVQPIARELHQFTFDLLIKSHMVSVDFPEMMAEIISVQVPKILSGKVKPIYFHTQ
# Sequence of Estrogen receptor beta (Homo sapiens) (Q92731 whole entry, looked up, the tested form may be a part): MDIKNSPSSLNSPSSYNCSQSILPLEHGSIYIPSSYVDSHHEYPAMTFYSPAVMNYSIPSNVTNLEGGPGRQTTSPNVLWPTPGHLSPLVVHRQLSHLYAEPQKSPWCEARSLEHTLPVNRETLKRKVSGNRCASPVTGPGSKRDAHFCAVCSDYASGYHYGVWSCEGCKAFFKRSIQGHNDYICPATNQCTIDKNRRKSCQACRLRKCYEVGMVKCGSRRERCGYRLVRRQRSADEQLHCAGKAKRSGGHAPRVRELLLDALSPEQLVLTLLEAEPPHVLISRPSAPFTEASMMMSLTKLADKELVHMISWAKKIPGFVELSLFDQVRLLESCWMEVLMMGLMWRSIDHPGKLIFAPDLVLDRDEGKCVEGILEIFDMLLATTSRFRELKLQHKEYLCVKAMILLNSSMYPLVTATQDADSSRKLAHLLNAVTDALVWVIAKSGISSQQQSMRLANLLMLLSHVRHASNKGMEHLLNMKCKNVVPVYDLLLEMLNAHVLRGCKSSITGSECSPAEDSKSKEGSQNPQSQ
# Sequence of chimpanzee Androgen Receptor (AR), AR (gene 747460) (O97775 whole entry, looked up): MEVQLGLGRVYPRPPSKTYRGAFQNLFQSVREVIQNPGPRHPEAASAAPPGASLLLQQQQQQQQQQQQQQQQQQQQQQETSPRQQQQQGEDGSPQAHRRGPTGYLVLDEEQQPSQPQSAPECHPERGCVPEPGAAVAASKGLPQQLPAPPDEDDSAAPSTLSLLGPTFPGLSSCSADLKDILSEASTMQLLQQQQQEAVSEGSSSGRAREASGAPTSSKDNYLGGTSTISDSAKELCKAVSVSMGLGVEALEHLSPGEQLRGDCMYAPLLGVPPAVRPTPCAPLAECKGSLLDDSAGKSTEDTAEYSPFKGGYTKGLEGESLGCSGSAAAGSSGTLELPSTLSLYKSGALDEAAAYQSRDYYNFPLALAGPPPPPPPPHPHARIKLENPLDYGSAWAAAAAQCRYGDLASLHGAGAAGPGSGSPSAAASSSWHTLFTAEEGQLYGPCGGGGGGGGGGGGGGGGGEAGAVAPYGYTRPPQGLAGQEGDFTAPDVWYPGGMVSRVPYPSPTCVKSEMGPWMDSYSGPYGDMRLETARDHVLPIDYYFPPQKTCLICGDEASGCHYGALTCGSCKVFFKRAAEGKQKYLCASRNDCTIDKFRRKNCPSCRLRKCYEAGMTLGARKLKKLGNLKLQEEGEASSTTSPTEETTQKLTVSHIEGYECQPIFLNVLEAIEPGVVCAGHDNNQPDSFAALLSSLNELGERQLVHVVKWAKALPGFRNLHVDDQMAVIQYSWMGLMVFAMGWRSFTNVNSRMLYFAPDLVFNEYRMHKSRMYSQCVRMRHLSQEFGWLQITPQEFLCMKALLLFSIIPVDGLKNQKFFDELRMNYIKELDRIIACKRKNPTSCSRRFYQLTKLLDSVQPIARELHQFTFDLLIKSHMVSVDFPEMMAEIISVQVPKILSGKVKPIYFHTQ
# Sequence of Estrogen receptor (Homo sapiens) (P03372 whole entry, looked up, the tested form may be a part): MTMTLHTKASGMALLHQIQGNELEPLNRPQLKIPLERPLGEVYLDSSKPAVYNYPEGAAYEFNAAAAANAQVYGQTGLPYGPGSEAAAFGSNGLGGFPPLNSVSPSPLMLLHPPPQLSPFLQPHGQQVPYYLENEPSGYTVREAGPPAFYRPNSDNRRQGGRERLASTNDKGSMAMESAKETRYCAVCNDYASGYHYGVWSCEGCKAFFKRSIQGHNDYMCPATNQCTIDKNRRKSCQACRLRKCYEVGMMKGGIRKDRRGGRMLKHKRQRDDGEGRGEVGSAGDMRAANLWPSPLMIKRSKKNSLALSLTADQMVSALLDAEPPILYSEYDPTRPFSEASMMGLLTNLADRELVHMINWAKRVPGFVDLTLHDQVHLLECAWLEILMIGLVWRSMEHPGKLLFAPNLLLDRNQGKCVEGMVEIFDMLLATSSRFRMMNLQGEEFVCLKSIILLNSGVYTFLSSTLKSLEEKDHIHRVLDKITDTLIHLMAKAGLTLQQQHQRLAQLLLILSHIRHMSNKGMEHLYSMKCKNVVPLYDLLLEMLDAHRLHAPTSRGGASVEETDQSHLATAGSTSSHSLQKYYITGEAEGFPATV
# Sequence of Bile acid receptor (Homo sapiens) (Q96RI1 whole entry, looked up): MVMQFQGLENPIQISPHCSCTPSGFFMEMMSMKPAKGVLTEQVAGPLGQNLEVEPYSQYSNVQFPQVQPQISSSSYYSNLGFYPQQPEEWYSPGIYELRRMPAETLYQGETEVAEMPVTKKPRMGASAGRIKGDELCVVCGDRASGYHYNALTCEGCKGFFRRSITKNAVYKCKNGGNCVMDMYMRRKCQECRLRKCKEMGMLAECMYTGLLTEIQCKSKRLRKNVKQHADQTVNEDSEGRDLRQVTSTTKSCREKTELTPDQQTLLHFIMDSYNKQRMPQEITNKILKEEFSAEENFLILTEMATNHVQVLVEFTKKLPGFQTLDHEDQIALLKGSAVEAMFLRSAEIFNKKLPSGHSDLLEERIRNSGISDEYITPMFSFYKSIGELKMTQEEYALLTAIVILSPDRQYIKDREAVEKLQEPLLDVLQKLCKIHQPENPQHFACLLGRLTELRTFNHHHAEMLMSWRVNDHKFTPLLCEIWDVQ
structure (smiles),measurement,setting,value
O=C(OCCCCCCOC(=O)c1ccccc1)c1ccccc1,outcome,[1],inactive
same,outcome,[2],inactive
CC1(C)NC(=O)N(c2ccc([N+](=O)[O-])c(C(F)(F)F)c2)C1=O,AC50,[3],1.06 µM (active) and 136 nM (active)
same,outcome,[4],inactive
c1ccc2ccccc2c1,outcome,[1],inactive
same,outcome,[2],inactive
CN(C)C(=O)C1(N2CCCCC2)CCN(CC[C@@]2(c3ccc(Cl)c(Cl)c3)CN(C(=O)c3ccccc3)CCO2)CC1,AC50,[3],13.9 µM (active)
same,outcome,[1],inactive
same,AC50,[5],11.8 µM (active)
same,AC50,[6],16.6 µM (active)
COc1ccc2cc(S(=O)(=O)N[C@H](CC(=O)N[C@H](Cc3ccc(CN4[C@H](C)CCC[C@@H]4C)cc3)C(=O)N(C)C(C)C)c3ccc4c(c3)OCO4)ccc2c1,AC50,[3],10.8 µM (active)
same,outcome,[1],inactive
same,outcome,[2],inactive
Cc1oc2c(NC(=O)c3c(Cl)cccc3Cl)cccc2c1C(C)(C)O,outcome,[3],inactive
same,outcome,[1],inactive
same,outcome,[2],inactive
CCCCCCCCOc1ccc(C(=O)c2ccccc2)c(O)c1,outcome,[1],inactive
same,outcome,[2],inactive
O=C(O)c1ccccc1C(=O)OCc1ccccc1,outcome,[1],inactive
same,outcome,[7],inactive
same,outcome,[2],inactive
same,outcome,[5],inactive
same,outcome,[6],inactive
CC/C(=C(/CC)c1ccc(O)cc1)c1ccc(O)cc1,AC50,[3],12.6 µM (active)
same,outcome,[3],inactive
O=c1c(-c2ccc(O)cc2)coc2cc(O)cc(O)c12,outcome,[3],inactive
same,outcome,[7],inactive
same,outcome,[5],inactive
same,outcome,[6],inactive
Cc1ccc(C(C)C)cc1,outcome,[1],inactive
same,outcome,[2],inactive
CC(C)(C)c1cc(/C=C2\SC(N)=NC2=O)cc(C(C)(C)C)c1O,AC50,[3],33.9 µM (active)
same,outcome,[1],inactive
same,outcome,[2],inactive
Cc1cn([C@H]2C[C@H](N=[N+]=[N-])[C@@H](CO)O2)c(=O)[nH]c1=O,outcome,[1],inactive
